Compound activity: PubChem BioAssay, National Center for Advancing Translational Sciences (NCATS)
p53 reactivator = qHTS assay for re-activators of p53 using a Luc reporter | H1299 p53-A138V BP100-luciferase reporter, luminescence, 24 h | Potency, µM (highest dose often 92.2 µM), without a hit: top-dose activity change, positive = activation, usual class: activators | 320,000 tested, 0.063% active | AID 504706, 2011; further: potency means the concentration at half of the fitted maximal effect; % of control where 0% means no effect; nearly all actives have a fitted effect of over 45% in size
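p53-null H1299 cells stably carrying temperature-sensitive p53-A138V and a BP100-luciferase reporter were pinned with compounds (4-point, 1:5 series) and held 24 hrs at 37 deg C. Luminescence was read 10 min after detection reagent.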
GLP1R cytotox = qHTS of GLP-1 Receptor Inverse Agonists: Cytotox Screen. HEK293 cAMP-luciferase reporter cells, luminescence, 24 h. Potency, µM (top dose mostly 38.3 µM), for inactives: at the top dose activity change, negative = inhibition, hits mostly inhibitors. 410,000 tested, 0.13% active;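 further: loss of luciferase light is scored as toxicity; potency means the concentration at half of the fitted maximal effect; on the % scale 0 is the no-effect control and ±100 the full control effect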
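Step one: seed cells (200 cells/uL, DMEM with 10% Nu serum, 1% pen-strep). Step two: 12-hour incubation at 37 deg C. Step three: pin 23 nL compound, incubate 24 hr. Step four: add luciferase reagent, read luminescence 12 min later.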
ClpP mod = qHTS Assay for Activators of ClpP; 340,000 tested, 1.9% active; ATP-dependent Clp protease proteolytic subunit (Bacillus subtilis (strain 168)), P80244; Potency, µM (doses to about 57.5 µM), for inactives: at the top dose activity change, negative = active; purified B. subtilis ClpP, FRET peptide cleavage, 20 min; active means well fitted falling curve with a large enough effect; inconclusive means small, poorly fitted or top-dose-only effect; inactive means no such curve, though single readings can be large or run the other way; further: potency means the concentration at half of the fitted maximal effect; the source files actives as falling curves though it sought activators and does not explain the sign; nearly all actives have a fitted effect of over 65% in size
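FRET quenching reversal measured ClpP activation: 10 microg/mL B. subtilis ClpP at pH 8 with the FRET-FV decapeptide, read at 430 nm after 320 nm excitation. The 20-min minus 0-min signal was scaled between DMSO/no-enzyme wells and ADEP (5.8 microM final).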
GLP1R ag = qHTS of GLP-1 Receptor Agonists; 380,000 tested, 0.007% active; Glucagon-like peptide 1 receptor (Homo sapiens), P43220; HEK293 GLP-1R CRE-luciferase, luminescence, 4-6 h; cells express a hypersensitive GLP-1R form; Potency, µM (series often up to 45.6 µM), without a hit: at the highest dose activation, hits mostly activators; further: potency means the concentration at half of the fitted maximal effect; % of control where 0% means no effect
GLP1R inv ag = qHTS of GLP-1 Receptor Inverse Agonists (Inhibition Mode). Glucagon-like peptide 1 receptor (Homo sapiens), P43220. HEK293 GLP-1R CRE-luciferase, luminescence, 24 h; GLP-1R form is constitutively active. Potency, µM (highest dose often 38.3 µM), inactives show at the highest dose activity change, negative = inhibition, usual class: inhibitors. 410,000 tested, 1.6% active; further: potency means the concentration at half of the fitted maximal effect; on the % scale 0 is the no-effect control and ±100 the full control effect; nearly all actives have a fitted effect of over 55% in size
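HEK293 cells stably co-expressing constitutively active GLP-1R and a cAMP-responsive luciferase reporter were seeded in DMEM with 10% Nu serum, given compounds after 12 h, and incubated 24 h at 37 deg C. Luminescence was then read.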
LDHA block = qHTS assay for inhibitors of human lactate dehydrogenase; 480,000 tested, 0.15% active; L-lactate dehydrogenase A chain (Homo sapiens), P00338; purified LDHA, NADH/diaphorase-resazurin fluorescence; hits give low values; AID 1347041, 2019; activity change, % (values are at about 110 or 230 µM); in the data active means activity change below about -30%; inconclusive means mostly about -25% to -30%;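 further: plate controls were DMSO wells for no effect and wells without enzyme for full effect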
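LDH5 2 nM; NADH 0.06 mM, pyruvate 0.2 mM; 200 mM Tris pH 7.4, EDTA, Tween-20; 5 min RT. Detection: diaphorase 0.133 mg/mL + resazurin 37 µM, fluorescence ex540/em590 at 0 and 20 min; normalized to enzyme-free and DMSO wells.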
Numbers without * were called inactive; ? = inconclusive; · = no result given; [ ] = remark or other dose. An excerpt weighted towards active compounds, which were near 2.9% of everything screened. Unless noted, the call rests on the fitted dose curve; in most records, active means well fitted curve in the direction sought with a large enough effect; inconclusive means small, poorly fitted or top-dose-only effect, or another doubt; inactive means no such curve, though single readings can be large; an effect the other way counts as inactive or inconclusive.

SMILES | p53 reactivator | GLP1R cytotox | ClpP mod | GLP1R ag | GLP1R inv ag | LDHA block
Nc1nc(N)c2cc([N+](=O)[O-])ccc2n1 | · | 0% | 0% | 24% | 60% | -30*
COc1ccccc1N1CCN(CCCN2C(=O)C3CCCCN3C2=O)CC1 (centres undefined) | · | -19% | -1% | 5% | 13% | -1
CC(=O)N/C(=C/c1ccc2c(c1)OCO2)C(=O)NC(Cc1ccccc1)C(=O)O (centres undefined) | · | -4% | 32µM* | -2% | -3% | 3
Cc1ccc(C(c2sc3nc(C)nn3c2O)N2CCN(c3ccccc3F)CC2)cc1 (centres undefined) | -10% | -16% | -1% | -7% | 8.9µM* | 1
O=[N+]([O-])c1ccc(SNc2ccccc2)c([N+](=O)[O-])c1 | · | ? | -2% | 1% | 11µM* | -1
Cc1cccc(C(=O)O/N=C(\N)c2ccccn2)c1 | 0% | ? | · | -3% | 2µM* | -5
C/C(Cl)=C\Cn1c(O)c(N=NC(N)=S)c2cc(Br)ccc21 | -5% | -26% | 0% | 22% | 8.9µM* | -11
COc1ccc(NC(=O)CSc2nc3ncccc3[nH]2)cc1OC | 7% | -4% | 1% | 15% | 0% | 0
O=C(COc1ccc(F)cc1Cl)NCCc1nnc2ccccn12 | · | · | · | · | · | 4
O=C(Nc1ccc(Cl)cc1)/C(=C/c1cccc(O)c1)c1nc2ccccc2s1 | 1% | -16% | 1% | -4% | 2.8µM* | -12
Cc1cc(=O)oc2cc(OCC(=O)NCc3ccccn3)ccc12 | 3% | 0% | 25µM* | 2% | -1% | 6
CN1c2ccccc2-c2nc3ccccc3n2C1c1ccncc1 (centres undefined) | -10% | -3% | 20µM* | -2% | ? | -2
CCOc1nc(Oc2cccc(C(=O)O)c2)nc(Oc2cccc(C(=O)O)c2)n1 | 7% | -9% | -3% | -9% | 9% | -6
COc1ccc(C(CNC(=O)c2ccc(C)c(S(=O)(=O)N3CCCCC3)c2)N(C)C)cc1OC (centres undefined) | 1% | 13% | 1% | -3% | 2% | -4
CN(C)S(=O)(=O)c1cccc(NC(=S)NC23CC4CC(CC(C4)C2)C3)c1 | 1% | -30% | · | 19% | 7.9µM* | -8
CCN1CCN(CCCNC(=O)Cn2c(-c3cccs3)cc3cc(Cl)ccc32)CC1 | · | -9% | 32µM* | · | ? | -2
COc1ccc(OC)c(/C=N/NC(=O)CCc2c(C)n[nH]c2C)c1 | -1% | -1% | 4% | 5% | 20% | -8
COCCNC(=S)N/N=C(\C)c1cccc([N+](=O)[O-])c1 | 9% | ? | 0% | 13% | ? | -4
Cc1nc2c(-c3ccc(Cl)cc3)cnn2c(N)c1-c1ccc(F)cc1 | ? | 3% | 4% | -2% | ? | 1
COc1ccc(-c2cc3nc4n(c(=O)c3s2)CCCCC4)cc1 | 12% | 5% | · | 6% | ? | -9
NCCCC[C@H]1NC(=O)[C@H](CCC(=O)O)NC(=O)c2cc([N+](=O)[O-])cc(I)c2OCC[C@@H](C(N)=O)NC1=O | 3% | -23% | 1% | -5% | 7% | -40*
O=C(Cn1cc(SCc2ccc(C(F)(F)F)cc2)c2ccccc21)N1CCCC1 | · | -4% | 2% | · | ? | 8
CCCC(=O)Nc1ccccc1OCc1cc(=O)n2cc(C)ccc2n1 | · | -4% | 28µM* | · | -9% | -5
CCCCCCCCC/C(C)=N/NC(=O)C(=O)N/N=C(\C)CCCCCCCCC | · | · | · | · | · | -6
CC(C)(C)NCC(O)(c1ccc(Cl)cc1)c1ccc(Cl)cc1 | -2% | ? | · | 0% | 4.5µM* | -2
SMILES | p53 reactivator | GLP1R cytotox | ClpP mod | GLP1R ag | GLP1R inv ag | LDHA block
CCOC(=O)c1oc2c(C)c(O)ccc2c(=O)c1-c1nncn1-c1ccccc1 | 0% | 2% | -2% | 9% | 8% | 0
CC1(C)Cc2ccccc2-c2nc3ccccc3c(=O)n21 | -2% | 0% | 0% | 11% | 7.9µM* | 1
CC(NC(=O)c1ccccc1Br)c1ccc2c(c1)CCCC2 (centres undefined) | -1% | 6% | 0% | -9% | ? | -1
Cc1ccccc1C(=O)N1CCN(c2ccc(NC(=O)c3ccccc3[N+](=O)[O-])cc2)CC1 | -1% | -12% | · | 4% | ? | -7
Cc1cc(C(=O)Nc2cccc(C(=O)O)c2)oc1C | -18% | -1% | -3% | -32% | 1.3µM* | -3
CCCc1ccc(S(=O)(=O)N2CCN(C(C)C(=O)NCc3ccc(OC)cc3)CC2)cc1 (centres undefined) | 3% | -6% | -3% | -2% | 10µM* | -8
Cc1ccc(CNc2ccc3c(c2)ncn3C)cc1 | 20% | 18% | 25µM* | 2% | 0% | 20
COC(=O)c1[nH]c2cccc(OC)c2c1NC(=O)CCN1CC(C)CC(C)C1 (centres undefined) | -3% | -15% | -19% | 18% | -20% | 3
C=C1CSc2nc(=O)c3c(C)c(C)sc3n21 | -7% | 3% | 16µM* | 1% | 36% | -2
COc1ccc(C(=O)Nc2ccc3oc(-c4ccncc4)nc3c2)cc1OC | · | · | · | · | · | -7
O=C(O)c1cc(S(=O)(=O)Nc2cc(Cl)ccc2Oc2ccccc2)ccc1O | -3% | -16% | -29% | -7% | ? | -3
CCn1c2ccccc2c2cc(CN3CCN(Cc4cc(OC)ccc4O)CC3)ccc21 | 1% | -21% | · | 12% | ? | -24
CCOc1ccc(NC(=O)COC(=O)Cn2cnnn2)cc1OCC | 7% | -2% | 1% | -10% | 0% | 1
O=C(/C=C/c1cccc([N+](=O)[O-])c1)NCCSCc1ccc(Cl)cc1 | 1% | -20% | 0% | 12% | 10µM* | -4
O=C(CCl)N1N=C(c2ccco2)CC1c1ccco1 (centres undefined) | -24% | ? | · | 1% | 2.2µM* | 15
Cc1ccc(S(=O)(=O)N(CC(=O)Nc2cccnc2)c2cccc([N+](=O)[O-])c2)cc1 | -43% | ? | -2% | 15% | ? | -6
Cc1[nH]nc2ncc(C(=O)c3ccccc3O)cc12 | -2% | -5% | 1% | -11% | 10µM* | 24
CCc1nc2c(OCc3ccc(Cl)cc3)cccn2c1N(C)C(=O)c1ccco1 | · | -23% | -3% | 0% | 10µM* | -1
